The values that follow come from ChEMBL document CHEMBL1961873, “Compounds: GSK PKIS; Assays: Nanosyn kinase panel” (2012).

In test [1] the target is T1, Aurora kinase A (Homo sapiens) (UniProt O14965).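 Further: values are mean percent inhibition.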
T1 sequence (whole entry): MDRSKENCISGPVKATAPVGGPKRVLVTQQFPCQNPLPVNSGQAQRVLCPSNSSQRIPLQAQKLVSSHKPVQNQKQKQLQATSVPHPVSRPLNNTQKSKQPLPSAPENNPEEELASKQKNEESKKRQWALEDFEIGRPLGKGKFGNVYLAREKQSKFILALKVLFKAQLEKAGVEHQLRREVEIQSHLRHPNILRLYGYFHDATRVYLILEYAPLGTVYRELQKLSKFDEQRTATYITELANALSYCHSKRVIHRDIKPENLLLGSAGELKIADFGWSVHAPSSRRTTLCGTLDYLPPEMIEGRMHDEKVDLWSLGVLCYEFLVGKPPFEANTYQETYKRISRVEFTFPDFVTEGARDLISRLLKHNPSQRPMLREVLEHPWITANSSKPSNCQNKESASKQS
The following applies: at 1 µM.

For test [2], the target named is Aurora kinase B (Homo sapiens) (UniProt Q96GD4). The following applies: at 0.1 µM.
Test [3] has the same target. The following applies: at 1 µM.
Test [4] addresses T2, Aurora kinase C (Homo sapiens) (UniProt Q9UQB9).
T2 sequence (whole entry): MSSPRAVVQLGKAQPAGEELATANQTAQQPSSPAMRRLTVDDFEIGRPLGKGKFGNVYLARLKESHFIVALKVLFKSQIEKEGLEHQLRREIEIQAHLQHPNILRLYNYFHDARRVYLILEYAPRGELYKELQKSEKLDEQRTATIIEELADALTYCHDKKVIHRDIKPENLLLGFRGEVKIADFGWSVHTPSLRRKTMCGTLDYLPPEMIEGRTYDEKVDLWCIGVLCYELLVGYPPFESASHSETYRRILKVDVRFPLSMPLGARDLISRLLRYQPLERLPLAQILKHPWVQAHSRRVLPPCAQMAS
The following applies: at 0.1 µM.

Test [5] deals with T2, Aurora kinase C (Homo sapiens). To be noted: at 1 µM.
For test [6], the target named is Serine/threonine-protein kinase 10 (Homo sapiens) (UniProt O94804). The following applies: at 0.1 µM.
Test [7] shares this target. The following applies: at 1 µM.
Test [8] addresses T3, Mitogen-activated protein kinase kinase kinase kinase 2 (Homo sapiens) (UniProt Q12851).
T3 sequence (whole entry): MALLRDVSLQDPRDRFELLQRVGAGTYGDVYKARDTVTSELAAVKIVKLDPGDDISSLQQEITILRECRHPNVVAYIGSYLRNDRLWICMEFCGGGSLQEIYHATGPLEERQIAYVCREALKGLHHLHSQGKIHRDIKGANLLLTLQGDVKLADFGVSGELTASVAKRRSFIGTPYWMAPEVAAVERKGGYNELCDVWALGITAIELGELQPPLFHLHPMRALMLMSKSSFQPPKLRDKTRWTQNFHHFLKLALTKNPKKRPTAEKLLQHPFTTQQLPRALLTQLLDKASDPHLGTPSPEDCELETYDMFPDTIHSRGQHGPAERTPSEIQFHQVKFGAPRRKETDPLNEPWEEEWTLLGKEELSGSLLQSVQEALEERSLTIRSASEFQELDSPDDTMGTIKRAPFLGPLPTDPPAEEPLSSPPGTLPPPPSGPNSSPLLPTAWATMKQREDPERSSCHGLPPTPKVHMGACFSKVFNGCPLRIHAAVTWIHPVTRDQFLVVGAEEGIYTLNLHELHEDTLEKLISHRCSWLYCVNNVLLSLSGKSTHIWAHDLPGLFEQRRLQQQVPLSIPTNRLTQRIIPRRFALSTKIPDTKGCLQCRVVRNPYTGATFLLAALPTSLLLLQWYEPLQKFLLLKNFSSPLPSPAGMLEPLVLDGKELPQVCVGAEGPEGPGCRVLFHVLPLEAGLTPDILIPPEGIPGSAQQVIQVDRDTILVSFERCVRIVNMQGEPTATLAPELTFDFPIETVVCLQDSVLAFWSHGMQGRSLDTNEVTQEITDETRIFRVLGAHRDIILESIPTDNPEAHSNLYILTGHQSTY
To be noted: at 0.1 µM.

In test [9] the target is T3, Mitogen-activated protein kinase kinase kinase kinase 2 (Homo sapiens). To be noted: at 1 µM.
Test [10] deals with Mitogen-activated protein kinase kinase kinase kinase 4 (Homo sapiens) (UniProt O95819). To be noted: at 0.1 µM.
Chain of Mitogen-activated protein kinase kinase kinase kinase 4 (Homo sapiens) (O95819 2-1239 limits assumed): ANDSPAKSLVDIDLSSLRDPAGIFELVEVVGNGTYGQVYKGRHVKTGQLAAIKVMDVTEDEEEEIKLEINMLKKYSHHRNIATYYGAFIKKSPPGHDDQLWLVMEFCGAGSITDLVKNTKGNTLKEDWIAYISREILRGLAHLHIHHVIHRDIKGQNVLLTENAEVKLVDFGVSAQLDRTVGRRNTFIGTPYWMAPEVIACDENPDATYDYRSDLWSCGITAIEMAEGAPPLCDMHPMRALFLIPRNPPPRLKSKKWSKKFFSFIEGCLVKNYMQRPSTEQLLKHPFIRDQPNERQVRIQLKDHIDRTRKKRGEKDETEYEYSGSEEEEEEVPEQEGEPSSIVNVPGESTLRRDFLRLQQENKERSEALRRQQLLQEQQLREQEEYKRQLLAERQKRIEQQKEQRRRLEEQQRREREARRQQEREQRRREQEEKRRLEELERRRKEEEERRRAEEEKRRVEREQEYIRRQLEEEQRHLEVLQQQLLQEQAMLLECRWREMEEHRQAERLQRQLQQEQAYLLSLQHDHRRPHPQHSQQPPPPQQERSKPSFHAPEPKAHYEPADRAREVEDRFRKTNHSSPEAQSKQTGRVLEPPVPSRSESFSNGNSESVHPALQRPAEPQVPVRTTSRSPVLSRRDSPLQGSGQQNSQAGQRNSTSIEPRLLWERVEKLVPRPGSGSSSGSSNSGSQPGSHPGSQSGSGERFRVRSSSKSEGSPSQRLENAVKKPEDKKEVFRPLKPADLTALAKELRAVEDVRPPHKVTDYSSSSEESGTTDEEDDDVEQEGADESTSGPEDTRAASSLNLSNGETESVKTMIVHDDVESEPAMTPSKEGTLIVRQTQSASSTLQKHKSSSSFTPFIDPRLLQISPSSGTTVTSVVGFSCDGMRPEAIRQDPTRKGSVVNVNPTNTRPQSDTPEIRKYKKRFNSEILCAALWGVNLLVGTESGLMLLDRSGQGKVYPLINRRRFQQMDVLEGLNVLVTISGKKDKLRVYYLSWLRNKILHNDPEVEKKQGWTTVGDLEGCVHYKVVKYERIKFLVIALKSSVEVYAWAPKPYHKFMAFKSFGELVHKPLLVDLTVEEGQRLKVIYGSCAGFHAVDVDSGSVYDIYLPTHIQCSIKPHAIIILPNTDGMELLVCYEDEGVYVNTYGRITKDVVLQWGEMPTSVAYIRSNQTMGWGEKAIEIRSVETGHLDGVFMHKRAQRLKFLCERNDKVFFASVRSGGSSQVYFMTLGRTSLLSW

Chain of Serine/threonine-protein kinase 10 (Homo sapiens) (O94804 whole entry, looked up): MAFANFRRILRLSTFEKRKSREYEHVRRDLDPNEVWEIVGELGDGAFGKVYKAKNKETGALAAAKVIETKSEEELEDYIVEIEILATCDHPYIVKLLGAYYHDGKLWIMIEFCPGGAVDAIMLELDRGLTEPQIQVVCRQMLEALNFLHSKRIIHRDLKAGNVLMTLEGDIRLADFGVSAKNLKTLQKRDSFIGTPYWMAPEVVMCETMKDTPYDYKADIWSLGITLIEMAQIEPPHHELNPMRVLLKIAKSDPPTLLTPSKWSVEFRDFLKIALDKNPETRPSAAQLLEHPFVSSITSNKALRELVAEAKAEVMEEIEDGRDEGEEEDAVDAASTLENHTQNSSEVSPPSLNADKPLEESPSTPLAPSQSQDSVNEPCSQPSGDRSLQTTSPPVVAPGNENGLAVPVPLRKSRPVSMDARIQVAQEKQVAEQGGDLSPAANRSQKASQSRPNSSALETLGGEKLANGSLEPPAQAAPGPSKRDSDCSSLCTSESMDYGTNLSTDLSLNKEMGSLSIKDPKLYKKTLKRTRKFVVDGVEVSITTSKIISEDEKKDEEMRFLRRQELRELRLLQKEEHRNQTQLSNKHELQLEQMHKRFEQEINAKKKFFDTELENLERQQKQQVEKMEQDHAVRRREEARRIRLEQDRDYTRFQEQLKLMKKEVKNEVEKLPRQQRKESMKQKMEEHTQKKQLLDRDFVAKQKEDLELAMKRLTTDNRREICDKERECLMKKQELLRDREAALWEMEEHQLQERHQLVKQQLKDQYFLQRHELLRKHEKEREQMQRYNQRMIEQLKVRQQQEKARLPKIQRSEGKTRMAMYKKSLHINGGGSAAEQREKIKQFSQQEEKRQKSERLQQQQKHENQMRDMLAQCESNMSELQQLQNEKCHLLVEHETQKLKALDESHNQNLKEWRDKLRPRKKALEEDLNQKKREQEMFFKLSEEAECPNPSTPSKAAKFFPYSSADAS
Chain of Aurora kinase B (Homo sapiens) (Q96GD4 whole entry): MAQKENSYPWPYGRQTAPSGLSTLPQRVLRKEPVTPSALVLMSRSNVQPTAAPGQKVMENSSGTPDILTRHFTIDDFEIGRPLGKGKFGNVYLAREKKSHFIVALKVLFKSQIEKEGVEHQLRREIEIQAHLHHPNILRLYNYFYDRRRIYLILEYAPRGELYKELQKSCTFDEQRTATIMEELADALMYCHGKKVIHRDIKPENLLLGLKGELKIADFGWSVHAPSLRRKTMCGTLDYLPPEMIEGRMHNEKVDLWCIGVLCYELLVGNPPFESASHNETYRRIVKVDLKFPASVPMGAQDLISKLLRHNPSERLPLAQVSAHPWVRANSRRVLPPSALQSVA

Broadly, the inhibition is the relative decrease from the control value, in per cent. For `COc1cc2ncn(-c3cc(O[C@H](C)c4ccccc4Cl)c(C(N)=O)s3)c2cc1OC`, the inhibition stood at 30.1% in test [1]; 8.7% in test [2]; 37.9% in test [3]; 4.62% in test [4]; 50.7% in test [5]; 99.3% in test [6]. Besides, the inhibition in test [7] was found to be 88%; in test [8], 13.6%; in [9], 47.4%; in test [10], 4.5%.

`CCn1c(-c2nonc2N)nc2cncc(C(=O)N3CC[C@H](N)C3)c21`: the inhibition in test [1] was 3.21%; in test [2], 2.84%; in test [3], 6.38%; in [4] it was 1.58%; in test [5] it was -2.29%; in test [6], 4.37%. In addition, the inhibition amounted to 12% in [7], 0.43% in test [8], 2.34% in test [9] and 5.42% in test [10].

On to `NC(=O)c1ccc(-c2nc(-c3ccccn3)c(-c3ccc4c(c3)OCO4)[nH]2)cc1`, for which the inhibition in test [1] is 3.93%; in test [2] it was 4.83%; in test [3] it was 4.45%; in [4], 1.68%; in test [5], -2.72%; in test [6], 6.27%. Besides, the inhibition in test [7] is 3.54%; in [8], 0.64%; in [9] it was 2.35%; in [10] it was 1.99%.

For the compound `COC(=O)Nc1nc2cc(Oc3ccc(NC(=O)Nc4cccc(C(=O)O)c4)cc3)ccc2[nH]1`, the inhibition in test [1] is 12.8%; in test [2], -1.26%; in test [3] it was 9.37%; in test [4], 0.03%; in [5], 37.7%; in test [6] it was 0.65%. The inhibition in test [7] was found to be 7.1%; in test [8], 0.68%; in [9], 1.11%; in test [10], 0.99%.

As for `Cc1ccc(C(=O)NC2CCCCC2)cc1-c1ccc(C(=O)NCC2CC2)cc1`, the inhibition in [1] was 4.4%; in test [2] it was 3.05%; in test [3] it was 7.57%; in test [4], 2.71%; in test [5], 14%; in test [6], 7.27%. Further, the inhibition in test [7] was found to be 6.5%; in [8], 2.78%; in test [9], 2.05%; in test [10], 2.48%.

In the case of `COc1cc2ncn(-c3cc(O[C@@H](C)c4ccccc4Cl)c(C(N)=O)s3)c2cc1OC`, the inhibition in [1] came to 18.1%; in test [2], 8.64%; in [3], 38.8%; in test [4] it was 8%; in test [5], 49.3%; in [6] it was 54%. The inhibition is 79.5% in test [7], 6.14% in test [8], 20.2% in test [9] and 5.91% in test [10].

As for `COC(=O)Nc1nc2cc(Oc3cccc(NC(=O)Nc4cc(C(F)(F)F)ccc4F)c3)ccc2[nH]1`, the inhibition was 1.22% in test [1]; -1.59% in [2]; -0.29% in test [3]; 0.03% in test [4]; 4.29% in test [5]; 4.04% in test [6]. The inhibition was found to be 12.5% in test [7], 1.34% in test [8], 3.06% in test [9] and 3.21% in [10].

`CC1=C(C(=O)Nc2ccc3[nH]ncc3c2)C(c2ccc(F)cc2)NC(=O)N1` (stereo not given): the inhibition stood at 62.7% in [1]; 3.96% in test [2]; 18.5% in [3]; 2.09% in [4]; 26.9% in test [5]; 1.26% in test [6]. The inhibition in test [7] amounted to 5.18%; in test [8], 1.97%; in test [9] it was 3.21%; in test [10], 7.49%.

Consider `CCc1cccc(NC(=O)Nc2ccc(Oc3ccc4nc(NC(=O)OC)[nH]c4c3)cc2)c1`, for which the inhibition in [1] came out at 8.38%; in test [2], 7.89%; in test [3], 15.6%; in test [4] it was 10.3%; in [5], 37.5%; in test [6] it was 46.8%. Also, the inhibition in test [7] came to 57.8%; in test [8], 1.82%; in test [9] it was 5.21%; in [10], 1.49%.

With `Cc1cc(O)cc(C)c1/C=C/c1cncc(-c2nn[nH]n2)c1`, the inhibition in [1] is -0.41%; in test [2] it was -2.87%; in [3], 1.12%; in test [4], -3.31%; in [5] it was -0.15%; in test [6], 5.3%. The inhibition in test [7] turned out to be 39.7%; in test [8] it was 1.25%; in [9], 5.33%; in test [10] it was 8.4%.

Turning to `O=C1Nc2ccc(C(=O)c3ccco3)cc2C1=Cc1cc(Cl)c(O)c(Cl)c1`, the inhibition in test [1] is 67.3%; in test [2], 3.22%; in [3], 13.3%; in test [4], 3.45%; in [5] it was 36.7%; in test [6] it was 4.59%. For the same compound, the inhibition in [7] was determined as 15.1%; in test [8] it was 1.22%; in [9] it was 7.56%; in test [10] it was 27.5%.

Consider `COc1cc(C)c(NC(=O)CN(C)C)cc1Nc1nc(Nc2cccc(F)c2C(N)=O)c2cc[nH]c2n1`, for which the inhibition in [1] is 13.5%; in [2], -2.09%; in test [3], 6.07%; in [4] it was -0.55%; in test [5] it was 12.3%; in test [6], 2.47%. Moreover, the inhibition was determined as 3.17% in test [7], 9.71% in [8], 43.9% in [9] and 4.26% in test [10].

In the case of `Fc1cccc(COc2ccc(Nc3ncnc4sc(-c5cccs5)cc34)cc2Cl)c1`, the inhibition in test [1] was 2.05%; in test [2], 1.14%; in test [3] it was 6.42%; in [4] it was 1.7%; in test [5] it was 7.89%; in test [6], 2.84%. Also, the inhibition is 4.63% in [7], -0.64% in test [8], 1.65% in test [9] and 1.29% in [10].

On to `COc1cc(C=NNc2ncnc3c2cnn3-c2ccccc2)ccc1O`, for which the inhibition in [1] came to 94%; in test [2], 11.5%; in test [3], 56.8%; in test [4], 9.9%; in test [5] it was 88.3%; in [6] it was 5.58%. For the same compound, the inhibition in test [7] worked out at 26.1%; in test [8] it was 4.63%; in test [9], 19.3%; in test [10], 28.1%.

For `O=C1NC(=O)C(N2CCc3ccccc32)=C1c1ccc(Cl)cc1`, the inhibition was 15.5% in test [1]; 5.02% in [2]; 13.8% in [3]; 3.07% in [4]; 15.9% in test [5]; 7.48% in test [6]. Besides, the inhibition amounted to 8.68% in test [7], 1.87% in test [8], 6.3% in [9] and 4.26% in test [10].

For the compound `COc1ccc(-c2nn3ncccc3c2-c2ccnc(Nc3ccc(Cl)c(C(F)(F)F)c3)n2)cc1`, the inhibition in test [1] is 6.68%; in test [2] it was 4.71%; in test [3], 2.65%; in [4] it was 0.61%; in test [5], -3.91%; in [6], 4.44%. The inhibition in test [7] was 10.5%; in test [8], 0.35%; in [9], 0.58%; in test [10] it was 3.81%.
